Results filed as inconclusive are left out. The source made the active and inactive calls. The call rests on the fitted dose curve; tested in HEK293 reporter line.
assay: qHTS for Inhibitors of the Functional Ribonucleoprotein Complex (vRNP) of Lymphocytic Choriomeningitis Arenaviruses (LCMV): Viability assay - alamar blue signal for LCMV Primary Screen (AID 1347085); conditions: alamar blue viability counter-screen, LCMV vRNP screen cells; series mostly up to 57.5 µM; further: nearly all actives have a fitted effect of over 80% in size
Potency means the concentration at half of the fitted maximal effect.

Question: For O=C(O)c1ccc(O)c2ncc(N3CCOCC3)cc12, which Potency is on record?
Answer: Its Potency is 48.5 µM (active).

Question: For CC(C)(C)c1[nH]cnc1C=c1[nH]c(=O)c(=Cc2ccccc2)[nH]c1=O, which Potency is on record?
Answer: Its Potency is 0.0079 µM (active).

Question: With COC(=O)Nc1ccc(-c2nc(N3CCOCC3)c3cnn(C4CCN(C(=O)OC)CC4)c3n2)cc1 as the compound, how does the Potency read?
Answer: Its Potency is “inactive”.

Question: Which Potency does the source give for Cc1cn2c(-c3cn[nH]c3)cnc2c(Nc2ccc(C(=O)N3CCNCC3)cc2F)n1 here?
Answer: The Potency was 1.93 µM (active).

Question: For Cc1cccc(Nc2nc(N[C@@H]3CCCC[C@H]3N)ncc2C(N)=O)c1, which Potency is on record?
Answer: The Potency was “inactive”.

Question: With O=C(Nc1cc(C(F)(F)F)cc(C(F)(F)F)c1)c1cc(Cl)ccc1O as the compound, how does the Potency read?
Answer: The Potency was 2.43 µM (active).

Question: With CN(C)C(=O)c1ccc(S(=O)(=O)c2ccc(NC(=O)[C@@](C)(O)C(F)(F)F)c(Cl)c2)cc1 as the compound, how does the Potency read?
Answer: The Potency was “inactive”.

Question: Which Potency does the source give for COc1cccc2cc(-c3nc(C4CCC(C(=O)O)CC4)n4ncnc(N)c34)[nH]c12 (centres undefined) here?
Answer: The Potency was 1.72 µM (active).

Question: For O=C(Nc1ccc(Oc2ccc(Cl)cc2)c(Cl)c1)c1cc(I)cc(I)c1O, which Potency is on record?
Answer: The Potency was “inactive”.

Question: For O=C(C=Cc1cccc(S(=O)(=O)Nc2ccccc2)c1)NO, which Potency is on record?
Answer: Its Potency is 39.5 µM (active).

Question: Which Potency does the source give for C[C@@H](Oc1cc(-n2cnc3ccc(CN4CCN(C)CC4)cc32)sc1C(N)=O)c1ccccc1C(F)(F)F here?
Answer: The Potency was “inactive”.

Question: With CCCCN1CCC(CNC(=O)c2c3n(c4ccccc24)CCCO3)CC1 as the compound, how does the Potency read?
Answer: Its Potency is 7.69 µM (active).

Question: With CCN1CCN(CC(=O)Nc2ccc(-c3cccc4c(=O)cc(N5CCOCC5)oc34)c3sc4ccccc4c23)CC1 as the compound, how does the Potency read?
Answer: Its Potency is 1.22 µM (active).

Question: For COc1cc2ncnc(Nc3ccc(F)c(Cl)c3)c2cc1NC(=O)C=CCN1CCCCC1, which Potency is on record?
Answer: Its Potency is “inactive”.

— PubChem BioAssay (NCATS)
